Source: PubChem BioAssay
mHTT CaM bind – inhibitors of human mutant huntingtin-calmodulin interaction; 3.6% of 190,000 active; AlphaScreen His-mHTT/GST-CaM binding, luminescence; P42858; inhibition, % at 15 µM;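 also: 0% = both proteins with DMSO and 100% = one protein alone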
Pf apPOL inh – Pf-apPOL DNA polymerase inhibition. Recombinant Pf-apPOL, molecular beacon fluorescence, 1.5 h. 0.25% of 210,000 active. inhibition, % at 10 µM
Starred values were filed as active, the others as inactive; nt = no result shown. This is a sample that favours compounds with a hit; in the whole collection about 3.5% have one here. Rule as the data show it: active = inhibition above about 50%; inactive = the rest.

SMILES	mHTT CaM bind	Pf apPOL inh
CSC1=N/C(=C/c2ccc(Br)cc2)C(=O)S1	7	6
COc1ccc(N2CC(c3nnc(NC(=O)Cc4ccccc4C)o3)CC2=O)cc1 (stereo unspecified)	49	-3
Cc1cc2c(N3CCCC(C(=O)NCCCN(C)C4CCCCC4)C3)nccc2s1 (stereo unspecified)	-6	-7
C=CCN1C(=O)/C(=C/c2ccc(O)cc2)SC1=Nc1ccccc1	78*	-4
C#CCOCC1CCN(C(=O)c2cccc(Cl)c2)CC1	-1	7
Cc1ccc(C)n1-c1ccc(Cl)cc1O	93*	-8
NS(=O)(=O)C#Cc1ccccc1	-9	-3
Cc1ccc(CNc2ccc3c(c2)OCO3)c(C)c1	100*	2
COc1ccc(C(=O)Nc2ccc(N3CCCC3)cc2)cc1	99*	1
COc1ccc(C=Nc2ccc(C)cc2C)cc1O	7	8
O=C(c1ccc(C(F)(F)F)cc1)N1CCC(Cc2nnc(-c3ccccc3)o2)CC1	57*	-3
O=C(CSc1cn(Cc2ccc(F)cc2)c2ccccc12)N1CCCCC1	31	3
O=C(Nc1nc2c(s1)CCCC2)c1coc(NC(=O)c2cccs2)n1	28	-100
COc1ccc(CCN2CC(=O)N3CCCC(C4=CC(=O)C=CC4=O)=C3C2=O)cc1OC	21	2
Cc1cccc(NC(=O)Nc2nc(C(=O)NCc3cccs3)cs2)c1	7	5
Cc1ccc(CNC(=O)c2c[nH]n3c(=O)c(Cc4ccc(Cl)cc4)c(C)nc23)cc1	96*	-4
O=C1OC(/C=C/c2cccc([N+](=O)[O-])c2)=NC/1=C\c1ccc2c(c1)OCO2	8	2
Cc1cccc(NC(=O)C(=O)NCc2ccccn2)n1	-11	-5
N#C/C(=C\c1ccc([N+](=O)[O-])cc1)c1nc(C2CC2)cs1	4	55*
O=c1c([N+](=O)[O-])c(Cl)c2ccccc2n1-c1ccccc1	100*	-2
CCC(=O)NCCc1csc(C2CCN(C(=O)c3c(F)cccc3F)CC2)n1	-6	-1
N#CCc1nn(-c2ccccc2)c(N)c1C#N	4	0
CCn1c(=O)c(NCCCN2CCCc3ccccc32)nc2ccncc21	67*	0
O=C1N=C(N2CCOCC2)S/C1=C\c1cccs1	-5	6
Cc1cc2[nH]c(C(=O)Nc3ccccc3C)c(CN3CCCC3)c2s1	9	7
SMILES	mHTT CaM bind	Pf apPOL inh
Cc1nc(Cn2cccc2C(=O)NC2CCCC2)no1	-8	-3
O=C(NCc1cccs1)c1coc(NC(=O)c2ccco2)n1	-3	1
CCc1nnc(-c2cccn2CC(=O)Nc2ccc(Cl)cc2)o1	-2	-2
Cn1c(-c2ccco2)nn([C@H]2CC(=O)[C@@H]3OC[C@H]2O3)c1=S	-4	nt
O=C(NNC(=S)NC1CCCCC1)c1[nH]ncc1[N+](=O)[O-]	61*	nt
O=C(NCc1ccc(N2CCCC2)cc1)c1cccc(N2CCNC(c3ccccc3)C2)n1 (stereo unspecified)	82*	-1
O=C(NC1CC1)C1CCN(c2ccc(Cl)cc2F)C1=O (stereo unspecified)	-3	-4
C1CCC2(C1)OCC(CNCCNCC1COC3(CCCC3)O1)O2 (stereo unspecified)	4	3
N#CCC[C@@H]1CC[C@]2(CCCN(C(=O)c3ccccc3)C2)O1	-12	-10
NC(=O)NN=Cc1ccc(-c2ccc(C(F)(F)F)cc2[N+](=O)[O-])o1	nt	-3
Cc1ccc(CCNC(=O)c2ccc(N3C(=O)NC4CC3(C)Oc3ccccc34)cc2)cc1 (stereo unspecified)	49	-6
COc1cccc(C=Nc2ccccc2Nc2c([N+](=O)[O-])cc(C(F)(F)F)cc2[N+](=O)[O-])c1O	nt	-6
CCC1(C)CC(CCNCc2ccc(N(C)C)cc2)(c2ccc(OC)cc2)CCO1 (stereo unspecified)	86*	0
CSc1ccc(C2Nc3ccccc3C(=O)N2c2ccc(C)cc2)cc1 (stereo unspecified)	-2	-2
CCOC(=O)c1c(-c2ccccc2)oc2c1cc(OC(=O)c1ccccc1OC)c1ccccc12	-8	2
CC(C)NC(=O)c1ccc(OCC2CCCN2C(=O)Cc2ccccc2F)cc1 (stereo unspecified)	2	-6
COc1ccccc1-c1nc(C2CCN(C(=O)Cc3c[nH]c4ccccc34)CC2)no1	76*	-6
COc1ccc(-c2csc(Nc3ccccc3)[n+]2CC(O)c2ccc([N+](=O)[O-])cc2)cc1 (stereo unspecified)	66*	1
COc1ccc(OC)c(-c2[nH]c3c(=O)n(C)c(=O)n(C)c3c2O)c1	-3	4
